The results in this text go back to PubChem BioAssay (EPA / NIEHS).

“And” between values parts separate entries of the source, which are not always exact repeats. Identical values can stand only once. Where a structure was tested more than once in an assay, its records may differ in their call. The source made the active and inactive calls. Rule for the calls: active = hit-call score of the fitted dose curve at least 0.9, where 1 is the maximum; inactive = score below 0.9.

Holding throughout (conditions): mRNA level, 48 h; actives raise or lower the signal
Read-out in experiment [1]: Peroxisomal acyl-coenzyme A oxidase 1 (ACOX1) gene, ACOX1 (gene 51)
Briefly: LTEA_HepaRG_ACOX1: Life Technologies and Expression Analysis (LTEA) Assay for Peroxisomal acyl-coenzyme A oxidase 1 (ACOX1) gene using HepaRG (AID 2283467). An outline of the steps:
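HepaRG cells, plated 48 h then switched to serum-free induction medium, were exposed in duplicate for 48 h to 8-point half-log concentrations up to 100 uM in 0.5% DMSO. ACOX1 mRNA was measured by qRT-PCR, normalized to ACTB/GAPDH/POLR2A, and fitted bidirectionally versus DMSO.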

Read-out in experiment [2]: Alkaline Phosphatase, Placental (ALPP) gene, ALPP (gene 250)
Briefly: LTEA_HepaRG_ALPP: Life Technologies and Expression Analysis (LTEA) Assay for Alkaline Phosphatase, Placental (ALPP) gene using HepaRG (AID 2283468). An outline of the steps:
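HepaRG cells plated 48 h, then exposed in duplicate for 48 h in serum-free induction medium to 8-point half-log series from 100 uM in 0.5% DMSO. ALPP mRNA by TaqMan qRT-PCR, normalized to ACTB/GAPDH/POLR2A; bidirectional fit versus DMSO.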

Read-out in experiment [3]: Bcl-2 (BAD) gene, BAD (gene 572)
Briefly: LTEA_HepaRG_BAD: Life Technologies and Expression Analysis (LTEA) Assay for Bcl-2 (BAD) gene using HepaRG (AID 2283469). The procedure, abridged:
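Differentiated HepaRG cells were exposed in duplicate in 0.5% DMSO for 48 h to eight-point half-log concentrations up to 100 uM. BAD mRNA was measured by Fluidigm TaqMan qRT-PCR, normalized to ACTB, GAPDH and POLR2A, and fitted bidirectionally against DMSO.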

Read-out in experiment [4]: Bcl-2 (BAX) gene, BAX (gene 581)
Briefly: LTEA_HepaRG_BAX: Life Technologies and Expression Analysis (LTEA) Assay for Bcl-2 (BAX) gene using HepaRG (AID 2283470). The procedure, abridged:
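HepaRG (human liver), 48 h exposure, duplicate wells. 8-pt curve, half-log from 100 uM, 0.5% DMSO. BAX transcript by TaqMan qRT-PCR; ACTB/GAPDH/POLR2A normalization; gain or loss vs DMSO baseline.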

Read-out in experiment [5]: adenosine kinase (ADK) gene, ADK (gene 132)
In words: LTEA_HepaRG_ADK: Life Technologies and Expression Analysis (LTEA) Assay for adenosine kinase (ADK) gene using HepaRG (AID 2283471). The procedure, abridged: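 HepaRG (human liver), 48 h chemical exposure, 8-pt half-log series, top 100 uM, 0.5% DMSO vehicle. Readout: ADK mRNA by qRT-PCR vs housekeeping genes; bidirectional curve fit relative to DMSO baseline.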

Read-out in experiment [6]: Alpha-fetoprotein (AFP) gene, AFP (gene 174)
Briefly: LTEA_HepaRG_AFP: Life Technologies and Expression Analysis (LTEA) Assay for Alpha-fetoprotein (AFP) gene using HepaRG (AID 2283472). An outline of the steps: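 HepaRG, single lot; 48 h post-plating -> serum-free induction medium; cpd 8-pt, 100 uM top, half-log, 0.5% DMSO, duplicate, 48 h. RNA -> qRT-PCR AFP, norm ACTB/GAPDH/POLR2A. Bidirectional fit vs DMSO.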

Read-out in experiment [7]: Apoptosis regulator Bcl-2 (Homo sapiens) (UniProt P10415)
In words: LTEA_HepaRG_BCL2: Life Technologies and Expression Analysis (LTEA) Assay for Bcl-2 gene using HepaRG (AID 2283475). An outline of the steps:
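HepaRG, plated 48 h then switched to serum-free induction medium; dosed 48 h, 8 conc. (max 100 uM, half-log steps), duplicate, 0.5% DMSO. Lysis in RLT, RNA isolated, TaqMan qRT-PCR for BCL2; ACTB/GAPDH/POLR2A normalisation; bidirectional fit vs DMSO.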

Read-out in experiment [8]: Bcl-2 (BID) gene, BID (gene 637)
Briefly: LTEA_HepaRG_BID: Life Technologies and Expression Analysis (LTEA) Assay for Bcl-2 (BID) gene using HepaRG (AID 2283476). The procedure, abridged:
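Transcript levels of BID, measured by qRT-PCR and normalized to three housekeeping genes, were fitted bidirectionally against DMSO controls. Cells were HepaRG, dosed 48 h at up to 100 uM.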

Read-out in the next experiment: Caspase-3 (Homo sapiens) (UniProt P42574)
In words: LTEA_HepaRG_CASP3: Life Technologies and Expression Analysis (LTEA) Assay for cysteine-aspartic acid protease (CASP3) using HepaRG (AID 2283477). An outline of the steps:
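Differentiated HepaRG cells, plated 48 h, were treated in duplicate in serum-free induction medium for 48 h with eight half-log concentrations up to 100 uM in 0.5% DMSO. CASP3 mRNA measured by qRT-PCR, normalized to ACTB, GAPDH, POLR2A.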

Read-out in experiment [9]: Cytochrome P450 (CYP24A1), CYP24A1 (gene 1591)
In words: LTEA_HepaRG_CYP24A1: Life Technologies and Expression Analysis (LTEA) Assay for Cytochrome P450 (CYP24A1) using HepaRG (AID 2283478). An outline of the steps:
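HepaRG cells plated 48 h, then exposed in duplicate in serum-free induction medium for 48 h to 8-point half-log series from 100 uM in 0.5% DMSO. CYP24A1 mRNA by Fluidigm qRT-PCR, normalized to ACTB, GAPDH, POLR2A; bidirectional fit versus DMSO.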

Read-out in experiment [10]: Cytochrome P450 (CYP1A2), CYP1A2 (gene 1544)
Briefly: LTEA_HepaRG_CYP1A2: Life Technologies and Expression Analysis (LTEA) Assay for Cytochrome P450 (CYP1A2) using HepaRG (AID 2283479). The procedure, abridged:
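Differentiated human HepaRG cells in serum-free induction medium exposed 48 hours in duplicate to 8 half-log concentrations from 100 uM, 0.5% DMSO. CYP1A2 mRNA quantified by qRT-PCR, normalized to ACTB, GAPDH and POLR2A; bidirectional fitting versus DMSO.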

Read-out in experiment [11]: cysteine-aspartic acid protease (CASP8), CASP8 (gene 841)
Briefly: LTEA_HepaRG_CASP8: Life Technologies and Expression Analysis (LTEA) Assay for cysteine-aspartic acid protease (CASP8) using HepaRG (AID 2283480). The procedure, abridged:
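Differentiated HepaRG cells in serum-free induction medium, 48 h exposure, eight-point half-log series from 100 uM in 0.5% DMSO, duplicates. CASP8 mRNA by qRT-PCR, normalized to ACTB, GAPDH, POLR2A; bidirectional fit versus DMSO.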

Read-out in experiment [12]: Cytochrome P450 (CYP2B6), CYP2B6 (gene 1555)
Briefly: LTEA_HepaRG_CYP2B6: Life Technologies and Expression Analysis (LTEA) Assay for Cytochrome P450 (CYP2B6) using HepaRG (AID 2283481). The procedure, abridged:
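Differentiated human HepaRG cells in serum-free induction medium, dosed in duplicate for 48 h over 8 half-log concentrations topping at 100 uM (0.5% DMSO). CYP2B6 mRNA measured by TaqMan qRT-PCR, normalized to ACTB, GAPDH, POLR2A; bidirectional fit versus DMSO.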

Read-out in experiment [13]: Cytochrome P450 2C19 (Homo sapiens) (UniProt P33261)
In words: LTEA_HepaRG_CYP2C19: Life Technologies and Expression Analysis (LTEA) Assay for CYP2C19 using HepaRG (AID 2283482). An outline of the steps: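 Differentiated HepaRG cells in serum-free induction medium exposed 48 h in duplicate, 8 concentrations from 100 uM by half-log steps in 0.5% DMSO. CYP2C19 mRNA measured by TaqMan qRT-PCR, normalized to ACTB, GAPDH, POLR2A. Bidirectional fit versus DMSO.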

Read-out in the next experiment: CYP2C8 (gene 1558)
Briefly: LTEA_HepaRG_CYP2C8: Life Technologies and Expression Analysis (LTEA) Assay for CYP2C8 using HepaRG (AID 2283483). The procedure, abridged: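 Differentiated HepaRG cells in serum-free induction medium exposed 48 h in duplicate to 8 half-log concentrations from 100 uM in 0.5% DMSO. CYP2C8 mRNA by qRT-PCR normalized to ACTB, GAPDH, POLR2A; bidirectional fit versus DMSO.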

Read-out in another experiment: CYP2C9 (gene 1559)
Briefly: LTEA_HepaRG_CYP2C9: Life Technologies and Expression Analysis (LTEA) Assay for CYP2C9 using HepaRG (AID 2283484). The procedure, abridged:
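Differentiated human HepaRG cells in serum-free induction medium were exposed 48 h to chemicals in 8-point half-log series from 100 uM (0.5% DMSO), in duplicate. CYP2C9 mRNA was measured by qRT-PCR, normalized to ACTB/GAPDH/POLR2A, with bidirectional fitting versus DMSO.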

Read-out in a further experiment: BCL2L11 (gene 10018)
In words: LTEA_HepaRG_BCL2L11: Life Technologies and Expression Analysis (LTEA) Assay for Bcl-2 (BCL2L11) gene using HepaRG (AID 2283473). The procedure, abridged: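 Differentiated human HepaRG cells were exposed 48 h in serum-free induction medium to eight half-log concentrations up to 100 uM in 0.5% DMSO, in duplicate. BCL2L11 mRNA was quantified by TaqMan qRT-PCR, normalized to ACTB, GAPDH and POLR2A; induction or repression fitted versus DMSO.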

Caspase-3 (Homo sapiens), sequence (P42574 whole entry, looked up): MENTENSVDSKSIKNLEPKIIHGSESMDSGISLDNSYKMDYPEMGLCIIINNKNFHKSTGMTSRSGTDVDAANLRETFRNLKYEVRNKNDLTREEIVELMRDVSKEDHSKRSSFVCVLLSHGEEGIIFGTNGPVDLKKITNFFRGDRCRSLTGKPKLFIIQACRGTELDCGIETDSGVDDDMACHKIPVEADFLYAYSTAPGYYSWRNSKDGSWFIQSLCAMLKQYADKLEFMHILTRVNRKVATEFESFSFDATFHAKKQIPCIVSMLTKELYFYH
Cytochrome P450 2C19 (Homo sapiens), sequence (P33261 whole entry, looked up): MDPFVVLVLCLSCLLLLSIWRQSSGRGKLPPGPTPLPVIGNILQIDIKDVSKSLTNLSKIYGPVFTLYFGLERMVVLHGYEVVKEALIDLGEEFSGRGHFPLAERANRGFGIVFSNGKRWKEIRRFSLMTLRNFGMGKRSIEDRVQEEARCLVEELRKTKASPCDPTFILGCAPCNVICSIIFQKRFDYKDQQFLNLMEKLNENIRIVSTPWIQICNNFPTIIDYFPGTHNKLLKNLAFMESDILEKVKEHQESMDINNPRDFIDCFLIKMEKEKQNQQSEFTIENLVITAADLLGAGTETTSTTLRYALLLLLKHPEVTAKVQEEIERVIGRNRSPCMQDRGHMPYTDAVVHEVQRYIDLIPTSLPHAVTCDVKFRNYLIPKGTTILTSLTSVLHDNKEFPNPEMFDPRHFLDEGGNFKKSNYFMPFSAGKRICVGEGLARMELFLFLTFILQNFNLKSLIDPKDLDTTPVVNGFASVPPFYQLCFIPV
Apoptosis regulator Bcl-2 (Homo sapiens), sequence (P10415 whole entry, looked up): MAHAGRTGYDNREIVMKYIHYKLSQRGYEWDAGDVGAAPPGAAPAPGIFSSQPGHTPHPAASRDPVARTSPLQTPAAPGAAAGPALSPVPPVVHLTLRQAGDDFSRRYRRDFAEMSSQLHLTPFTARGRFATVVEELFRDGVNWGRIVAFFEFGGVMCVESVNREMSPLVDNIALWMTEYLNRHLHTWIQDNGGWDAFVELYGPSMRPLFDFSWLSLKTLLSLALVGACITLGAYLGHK

In general, AC50 refers to the concentration at which the activity in the assay is half-maximal. On to `O=C(O)c1nc(Cl)ccc1Cl`, for which the call in experiment [1], in [2], in experiment [3], in experiment [4], in [5] and in experiment [6] was inactive. Also, the compound was called inactive (in experiment [7]; in experiment [8]; with Caspase-3 (Homo sapiens); in experiment [9]; in [10]; in experiment [11]). The compound was classed as inactive (in [12]; in experiment [13]; with CYP2C8 (gene 1558); in the experiment with CYP2C9 (gene 1559)). For the same compound, the results for the AC50 in experiment [2] and in experiment [10] were 27.3 µM (active) and 50 µM (active), respectively.

Regarding `CCCN(CCC)c1c([N+](=O)[O-])cc(S(N)(=O)=O)cc1[N+](=O)[O-]`, the AC50 was 77.5 µM (active) in experiment [1]; 74.1 µM (active) in experiment [3]; 80.6 µM (active) in experiment [5]; 15.8 µM (active) in experiment [6]; 79.2 µM (active) with Caspase-3 (Homo sapiens); 87.5 µM (active) in experiment [10]. In addition, the AC50 in experiment [11] was 83.3 µM (active) and 79.5 µM (active); in experiment [12], 11.1 µM (active) and 11.9 µM (active) and 10.7 µM (active); in experiment [13] it was 8.44 µM (active) and 84.8 µM (active) and 8.78 µM (active); in the experiment with CYP2C9 (gene 1559), 95 µM (active) and 82 µM (active). Moreover, the compound was called inactive in experiment [1], in experiment [2], in experiment [3], in [4], in experiment [5] and in experiment [6]. Moreover, the outcome (in experiment [7]; in [8]; with Caspase-3 (Homo sapiens); in experiment [9]; in experiment [10]; in experiment [11]) was inactive. The call in the experiment with CYP2C8 (gene 1558) and with CYP2C9 (gene 1559) was inactive.

Take `COP(N)(=O)SC` (centres undefined): the call in experiment [1], in [2], in [3], in [4], in experiment [5] and in experiment [6] was inactive. Also, the result (in the experiment with BCL2L11 (gene 10018); in experiment [7]; in experiment [8]; with Caspase-3 (Homo sapiens); in experiment [9]; in experiment [10]) was inactive. For the same compound, the call (in experiment [11]; in [12]; in [13]; in the experiment with CYP2C8 (gene 1558); in the experiment with CYP2C9 (gene 1559)) was inactive.
